In all, about 31,000 sequences went through this assay and about 1,400 (4.5%) were called active.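 The calls were made as follows: active = median seed-adjusted z-score above 1 or below -1; inactive = the rest.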 The sample as a whole holds a higher share of actives than the screen did.

This assay in a line: Novel Modifiers of Survival Motor Neuron (SMN) Protein: Gene Identification via Genome-wide siRNA Screen.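 Also: luminescence tracks full-length SMN protein made from the SMN2 reporter.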 Conditions: HEK293T SMN2-luciferase reporter, siRNA knockdown, 72 h; actives lie on both sides. The gist of the method:
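HEK293T cells stably carrying an SMN2 promoter/splicing cassette–luciferase reporter were reverse-transfected with 1 pmol siRNA per well (druggable-genome library, 3 siRNAs per gene) and grown 72 h at 37 °C. Luminescence, normalized to negative-control siRNA and log10-transformed, was scored as MAD.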
On to GUAUGGACACCAUUAGUAATT against DTX3L, for which the median seed-adjusted z-score was 0.0785 (inactive). With GGACGAUGCUGAUACGGUATT against NOP2 the figure was 1.15 (active).

Turning to GAAAUAAGGUUUUUGCAAATT against CCL25, the median seed-adjusted z-score is 0.0698 (inactive). For GAUCUGCAUCAAUACUGAATT against FBLN5 the value was -0.0832 (inactive); for GAUGGAUCUUUACAGUUGATT against METTL4, 0.244 (inactive). Turning to GAUGAGUAUGCAAAAUUUATT against ATR, the median seed-adjusted z-score was -0.217 (inactive). On to GAAUUCACCAUUCAAGUAATT against SCYL3, for which the median seed-adjusted z-score was 0.665 (inactive). For GCAAGACAACCAUUCUGUATT against ARF4 the value was 0.346 (inactive).

As for GAAAGAUUGUACCAGUUGATT against CMPK1, the median seed-adjusted z-score is -0.363 (inactive). For GAAACGAUGAAAUAAGAUATT against PTGS1 the value was 0.0458 (inactive); for CGAAUGACAAGUGAUCUAATT against MDH1B, -1.13 (active). In the case of GAGCAGAACCGCAUCAUAUTT against UCN, the median seed-adjusted z-score was -0.472 (inactive). On to GGCUCGCUUUGAAAAGCUATT against LIN7A, for which the median seed-adjusted z-score was -1.39 (active). Regarding CACCGACAAUAUAAAGGAATT against SLC25A32, the median seed-adjusted z-score was -0.299 (inactive). With CGAGUGAAAGAAUCAAUAUTT against OXSR1 the figure was -0.0682 (inactive). With GCCCAGAGACUAUUCAGUATT against SF3A3 the figure was -2.1 (active). For CAUCGGUGCCCAGAAGUCATT against SSBP4 the value was 0.254 (inactive). For the sequence GGAACUUGGUUGUAGAGCUTT against SVIL, the median seed-adjusted z-score is 0.0852 (inactive).

Take GGAUGAUAUUAACAGGUCATT against USP8: the median seed-adjusted z-score is 0.743 (inactive). For GGUGGGUGGUAAGAGGGAATT against AQP2 the value was -0.433 (inactive).

Regarding GGACCUCAAAGUUGUCUAUTT against AP1S1, the median seed-adjusted z-score is -1.04 (active).

Regarding CUGCUAGUCUGUCUCCAAATT against SPINK7, the median seed-adjusted z-score is -0.409 (inactive). On to GGAAAUUGACUUUCUAAAATT against KRT84, for which the median seed-adjusted z-score was -0.645 (inactive). For GGUUCAUGACAGACAAGAATT against SHMT1 the value was 0.179 (inactive).

Turning to GGAAGAAUUUCAGUCAGAATT against ZNF436, the median seed-adjusted z-score was 0.00767 (inactive). For GAAUGAAUUCUCUACUCUATT against ERBB3 the value was -0.561 (inactive); for GUAAUACGAGGAAAUAGUATT against SNRPG, -3.09 (active); for GAGUCAACCCAUACAUUAATT against PLS1, -0.0715 (inactive). For GAAUUGAAACGAGCUAGAATT against TAF13 the value was -0.919 (inactive); for GAUUAUUGAGCAUAAGAUUTT against ZNF277, -0.0374 (inactive). For GGAACACGCAUGUCUGGAATT against NOS1 the value was 0.0195 (inactive); for GGCUAUAAUAGACACGAGATT against CDH6, 0 (inactive); for GGAGAAGGAUGGAACUCUUTT against SPATA21, -1.03 (active). As to GACAUCGCAUGGUACAAGATT against NFASC, the median seed-adjusted z-score was 0.594 (inactive).

Take GCAUAGAAGGCUUCACGAATT against PLCH1: the median seed-adjusted z-score was -0.00634 (inactive).

On to GUACUUUUGACAACAUUUATT against NAT13, for which the median seed-adjusted z-score was 0 (inactive). For GAUCUCAAAUCAGAGUUAATT against ANXA7 the value was 0.671 (inactive); for GCAUCACCUUCUUUCGGAUTT against UNC13A, -2.1 (active); for CCCUCUCACUUGAAGAUCATT against HYAL1, -0.163 (inactive). For the sequence CAAGGUCUCCUGUGCUGAATT against MYOG, the median seed-adjusted z-score was -0.0972 (inactive). With GCCUUACCUGGAGAACUGATT against VPS26A the figure was -1.55 (active). In the case of CUACCAGGAUGUUGAUAAATT against ZNF761, the median seed-adjusted z-score was 0.291 (inactive). With CCUUCACACGUACCACAAATT against TEKT2 the figure was -0.349 (inactive); with GCACCAUUCUAACAAUGGATT against NANS, -1.54 (active); with GAAUAUGGGUUGGCCUAUATT against ZNF655, -0.156 (inactive). With GACAUAUAAUGACAUAGAUTT against TRAK1 the figure was 0.298 (inactive); with GCUGGAAUCUAACAAUAGATT against ROCK2, -0.149 (inactive); with CACUGGAGACUUUCGCUUUTT against ZNF813, 0.127 (inactive).

As for CAGCCUUAAUGGACACGAATT against MFGE8, the median seed-adjusted z-score is 0.0367 (inactive).

With GACCUUCACCGUUACGUUATT against HDLBP, the median seed-adjusted z-score was -1.18 (active). For GCUUUACAGAAAGCCGUGATT against STRADB the value was 0.21 (inactive).

Take CAGUUACUCUGGGAGUAUATT against PRPF3: the median seed-adjusted z-score is -0.289 (inactive). With GAUCCAAAGUAACUAAACATT against HMGN3 the figure was -0.182 (inactive); with CCGACUACUCCAACGAGAATT against MASP2, -0.137 (inactive); with GCACAGAUGAAGCCCGCUUTT against ARL11, 1 (active).

Take GGCUUUCAUUGAGCAGGAATT against ATP6V1E2: the median seed-adjusted z-score is -0.162 (inactive). With CUCCCUCACCAAAACAAAATT against DUSP26 the figure was 0.204 (inactive); with GCAUCUGCGAUGUGAGGAATT against RYBP, 0.831 (inactive); with AAGUGUGCCUGAAUACUAUTT against KHDRBS2, -0.335 (inactive). With GCAGCAAACUGACGGAGAATT against PCTK3 the figure was 0 (inactive). With CAAAAGUGUAUAUAAACUUTT against NDUFS6 the figure was -0.0128 (inactive). Take CAAGCUCUGAUAUACCGAATT against HIVEP1: the median seed-adjusted z-score is 0.532 (inactive). With GCAUCCGUGGAAAUGGUUATT against ASNS the figure was -1.1 (active); with ACAAUGAACUGGAUCAACATT against TBX20, 0.00303 (inactive). For CAACUUCUAUAGUCGAAUATT against TXNDC3 the value was -0.649 (inactive); for GCUUGUAGCUCUUAAGGUUTT against PPP2CA, 0.731 (inactive); for CCGCUGUUAUCAUUACCAUTT against KIR2DL5B, 1.72 (active). For CGAUCAUUACCUCUCCAGATT against ARHGEF4 the value was 0.332 (inactive). Regarding GCAAUUACAGGCUAGUGAATT against AKAP9, the median seed-adjusted z-score is -1.22 (active).

The values above are taken from PubChem BioAssay AID1347426 (Functional Genomics Laboratory (NCATS/FGL), 2020).
